Measurements from PubChem BioAssay (NCATS).
Inconclusive results are not listed. A call without a number means that no potency is given here. The source made the active and inactive calls. Unless noted, calls come from the whole dose curve; as a rule, active = well fitted curve in the direction sought with a large enough effect; inconclusive = small, poorly fitted or top-dose-only effect, or another doubt; inactive = no such curve, though single readings can be large; an effect the other way counts as inactive or inconclusive.

Assays:
[1] = target: T1, Hexokinase-4 (Homo sapiens) + Glucokinase regulatory protein (Homo sapiens) (UniProt P35557+Q14397); test: qHTS assay for inhibitors of recombinant human GCK-GKRP interaction: Diaphorase-coupled assay (AID 743205)
In short: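 Inhibitors of the GCK–GKRP complex relieve GKRP suppression of GCK, detected through a G6PDH–diaphorase cascade reducing resazurin. Human GST-GCK and FLAG-GKRP are used at 10 nM with 5 mM glucose and 0.4 mM ATP.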

[2] = target: T1, Hexokinase-4 (Homo sapiens) + Glucokinase regulatory protein (Homo sapiens); test: qHTS assay for inhibitors of recombinant human GCK-GKRP interaction: HTRF assay (AID 743207)
In short: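 Steps: dispense GCK–GKRP complex (5 nM each, GST- and FLAG-tagged) with 2 uM S6P; pin in compounds; add XL665/Eu-cryptate-labelled antibodies; incubate 60 min at room temperature; read time-resolved FRET at 665 and 615 nm.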

[3] = qHTS Assay for Identifying Gametocytocidal Compounds (AID 743244); note: potency is the fitted concentration of half-maximal effect;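 for max response: actives lower the fluorescent signal which means gametocytes are killed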; details: P. falciparum 3D7 stage III-V gametocytes, alamarBlue, 72 h; max response: stronger effect = lower value
In short: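 P. falciparum 3D7 stage III–V gametocytes (20,000 cells/well) were exposed to compounds for 72 h at 37 °C, 5% CO2. AlamarBlue was then added for 24 h; decreased resorufin fluorescence (Ex 525/Em 598 nm) indicated loss of viability.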

[4] = target: T1, Hexokinase-4 (Homo sapiens) + Glucokinase regulatory protein (Homo sapiens); test: qHTS assay for inhibitors of recombinant human GCK-GKRP interaction: ADP-Glo assay (AID 743206)
In short: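 Pin-transferred compounds meet a 15 nM GST-GCK/15 nM FLAG-GKRP/2 uM S6P mix (dispense concentrations). ATP is then added to 0.4 mM final with 5 mM glucose, and the reaction runs 60 min at room temperature. ADP is quantified luminescently.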

[5] = qHTS profiling of the MIPE4 collection as inhibitors of Plasmodium falciparum (3D7) proliferation (AID 743344; call rule not given here); details: P. falciparum 3D7 in erythrocytes, SYBR Green DNA fluorescence, 72 h; at 28.5 µM (top of the series)
Text: Plasmodium falciparum is a virulent malarial parasite that kills 1-2 million people worldwide each year. Transmitted by mosquitoes, the sporozoite form of the parasite enters the blood stream to infect hepatocytes, where they become merozoites that infect red blood cells (erythrocytes). Within erythrocytes, merozoites begin a […] cycle of growth and division, after which the parasite is released to infect new red blood cells. Gametocytes, which form within erythrocytes as well, circulate in the bloodstream and are ingested by the mosquito, thereby completing the life cycle. To profile malarial isolates for differential chemical responses and to identify inhibitors of malarial growth, an assay that measures P. falciparum growth and replication within erythrocytes was employed. […] Because mature erythrocytes lack DNA, only Plasmodium-derived DNA is detected.
The SYBR Green viability assay was adapted from a method described previously (Plouffe et al., 2008). […] The following morning, fluorescence intensity at 485(14) nm excitation and 535(25) nm emission wavelengths was measured on an EnVision (Perkin Elmer) plate reader. Plate reads were normalized relative to the control inhibitor (0.29 uM artemisinin) and vehicle (DMSO) wells present on each plate and then corrected by an algorithm using vehicle-only control plates at the beginning and end of the compound plate stack.

[6] = qHTS assay for cell viability of HEK293 cells (AID 743288); details: ATP luminescence (CellTiter-Glo), 18 h; max response: stronger effect = lower value; note: nearly all actives have a fitted effect of over 50% in size
In short: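 Quantitative high-throughput screen: compounds were pinned onto parental HEK293 cells (2,000 per well) after a minimum 5 h settling at 37 C, incubated 18 h at 37 C, and intracellular ATP measured by luciferase luminescence.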

[7] = qHTS assay for cell viability of the p53RE-bla HCT-116 cell line (AID 743292); note: nearly all actives have a fitted effect of over 55% in size
In short: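 Viability of compound-treated p53RE-bla HCT-116 cells is taken from ATP-dependent luciferase luminescence. Treatment lasts 16 h at 37 C after a 5 h settling period; detection follows 30 min at room temperature.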

T1 sequence (P35557 whole entry, looked up): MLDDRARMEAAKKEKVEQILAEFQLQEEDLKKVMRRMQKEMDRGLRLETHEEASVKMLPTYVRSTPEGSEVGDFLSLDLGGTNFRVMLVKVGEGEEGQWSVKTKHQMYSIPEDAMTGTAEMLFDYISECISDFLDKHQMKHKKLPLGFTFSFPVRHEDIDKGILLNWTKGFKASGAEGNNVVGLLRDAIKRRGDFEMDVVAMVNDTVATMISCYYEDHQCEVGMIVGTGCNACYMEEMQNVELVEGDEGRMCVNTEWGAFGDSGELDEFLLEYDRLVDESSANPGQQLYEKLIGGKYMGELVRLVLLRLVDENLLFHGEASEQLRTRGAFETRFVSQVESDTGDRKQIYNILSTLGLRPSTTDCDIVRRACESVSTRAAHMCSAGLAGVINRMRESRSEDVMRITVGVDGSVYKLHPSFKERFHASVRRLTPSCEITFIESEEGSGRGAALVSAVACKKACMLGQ
T1 sequence (Q14397 whole entry, looked up): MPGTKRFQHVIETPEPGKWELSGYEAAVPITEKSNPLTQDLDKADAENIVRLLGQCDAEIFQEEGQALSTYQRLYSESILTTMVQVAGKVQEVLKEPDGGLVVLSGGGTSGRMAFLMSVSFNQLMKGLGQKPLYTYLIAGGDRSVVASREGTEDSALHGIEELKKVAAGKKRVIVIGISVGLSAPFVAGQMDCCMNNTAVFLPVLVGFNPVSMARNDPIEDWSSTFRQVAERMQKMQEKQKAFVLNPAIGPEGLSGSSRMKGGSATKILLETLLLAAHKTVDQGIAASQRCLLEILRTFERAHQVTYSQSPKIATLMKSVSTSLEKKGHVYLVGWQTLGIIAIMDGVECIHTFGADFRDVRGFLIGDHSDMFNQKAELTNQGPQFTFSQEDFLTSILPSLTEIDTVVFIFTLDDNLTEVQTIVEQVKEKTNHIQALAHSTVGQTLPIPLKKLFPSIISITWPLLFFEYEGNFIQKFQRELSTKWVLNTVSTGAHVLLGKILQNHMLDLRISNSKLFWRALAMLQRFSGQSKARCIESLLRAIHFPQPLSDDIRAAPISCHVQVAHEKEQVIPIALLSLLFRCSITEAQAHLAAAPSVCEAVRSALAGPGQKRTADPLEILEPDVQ

Question: What does the source list for `c1ccc2nc(C3=NCCN3)ccc2c1`?
Answer: Potency [1]: inactive; Potency [2]: inactive; max response [3]: 12% (inactive)

Question: With `NC1(C(=O)O)CCCCC1` as the compound, how does the Potency [1] read?
Answer: inactive

Question: And the Potency [2]?
Answer: inactive

Question: For `CC#CCOC(=O)c1c(C)nc2sc3c(c2c1N)CCC(O)C3` (stereo not given), which Potency [1] is on record?
Answer: inactive

Question: What about the Potency [4] of the same compound?
Answer: inactive

Question: And the max response [3]?
Answer: -7.3% (inactive)

Question: For `Oc1ccc(/C=C/c2ccc(/C=C/c3ccc(O)cc3)c(Br)c2)cc1`, which Potency [1] is on record?
Answer: inactive

Question: And the Potency [2]?
Answer: inactive

Question: Which results are given for `Cc1nc(N=Nc2ccc(S(=O)(=O)O)cc2S(=O)(=O)O)c(COP(=O)(O)O)c(C=O)c1O`?
Answer: Potency [1]: inactive; Potency [4]: inactive; Potency [2]: inactive; parasite growth, % of DMSO control [5]: 98.1%

Question: With `CC(=O)/C(C)=N/O` as the compound, how does the Potency [1] read?
Answer: inactive

Question: And the Potency [2]?
Answer: inactive

Question: And the max response [3]?
Answer: -4.63% (inactive)

Question: For `NC1CONC1=O` (stereo not given), which Potency [1] is on record?
Answer: inactive

Question: What about the Potency [2] of the same compound?
Answer: inactive

Question: And the max response [3]?
Answer: 13.9% (inactive)

Question: And the parasite growth, % of DMSO control [5]?
Answer: 94.2%

Question: For `c1ccc2c(c1)CCC[C@H]2Nc1nc2ccccc2[nH]1`, which Potency [1] is on record?
Answer: inactive

Question: And the Potency [2]?
Answer: inactive

Question: And the max response [3]?
Answer: 12.6% (inactive)

Question: With `CN1CCc2cc(Cl)c(O)cc2[C@@H](c2ccccc2)C1` as the compound, how does the Potency [1] read?
Answer: inactive

Question: And the Potency [2]?
Answer: inactive

Question: What about the max response [3] of the same compound?
Answer: 34.1% (inactive)

Question: With `C=C1C(=O)O[C@@H]2[C@H]3O[C@]3(C)CCC=C(C)CC[C@@H]12` as the compound, how does the Potency [4] read?
Answer: inactive

Question: And the Potency [2]?
Answer: inactive

Question: For `CC(=O)C(C)=O`, which Potency [1] is on record?
Answer: inactive

Question: What about the Potency [2] of the same compound?
Answer: inactive

Question: What about the max response [6] of the same compound?
Answer: -4.3% (inactive)

Question: And the Potency [7]?
Answer: inactive

Question: With `CCCCCCCCCCCCCCCCCCOC[C@H](COP(=O)([O-])OCC[N+](C)(C)C)OC` as the compound, how does the Potency [1] read?
Answer: inactive

Question: And the Potency [2]?
Answer: inactive

Question: Which Potency [1] does the source give for `CSc1nc(N)c2ncn([C@@H]3O[C@H](COP(=O)(O)OP(=O)(O)O)C(O)[C@H]3O)c2n1` (stereo not given in full) here?
Answer: inactive

Question: What about the Potency [4] of the same compound?
Answer: inactive

Question: And the max response [3]?
Answer: 18.1% (inactive)

Question: Which Potency [1] does the source give for `CCCN(CCc1ccccc1)C1CCc2c(O)cccc2C1` (stereo not given) here?
Answer: inactive

Question: What about the Potency [2] of the same compound?
Answer: inactive

Question: With `Fc1ccc(CN(C2=NCCN2)c2c(Cl)cccc2Cl)cc1` as the compound, how does the Potency [1] read?
Answer: inactive

Question: And the Potency [2]?
Answer: inactive

Question: What about the max response [3] of the same compound?
Answer: -2.54% (inactive)

Question: With `CCc1ccc2c(-c3cccc(Cl)c3)nc(=O)n(CC)c2n1` as the compound, how does the Potency [1] read?
Answer: inactive

Question: And the Potency [2]?
Answer: inactive

Question: And the max response [3]?
Answer: 15.8% (inactive)

Question: Which Potency [1] does the source give for `N=C(N)c1ccc(OCCCCCOc2ccc(C(=N)N)cc2)cc1` (tested in a mixture with another compound) here?
Answer: inactive

Question: And the Potency [2]?
Answer: inactive

Question: And the Potency [3]?
Answer: 0.562 µM (active)

Question: What does the source list for `COc1ccc(CCn2nnnc2C2(c3ccc(C)cc3)CC2)cc1`?
Answer: Potency [1]: inactive; Potency [2]: inactive

Question: What does the source list for `CC(/C=C/c1cccc(Oc2ccc(F)cc2)c1)N(O)C(N)=O` (stereo not given)?
Answer: Potency [1]: inactive; Potency [2]: inactive; max response [3]: 13.8% (inactive)

Question: With `Nc1ncnc2c1ncn2C1CCCC1` as the compound, how does the Potency [1] read?
Answer: inactive

Question: And the Potency [2]?
Answer: inactive

Question: And the max response [3]?
Answer: 29.2% (inactive)

Question: With `NS(=O)(=O)c1cccc2c1c([N+](=O)[O-])cc1nc(O)c(O)nc12` as the compound, how does the Potency [1] read?
Answer: inactive

Question: What about the Potency [2] of the same compound?
Answer: inactive

Question: And the max response [3]?
Answer: 24.6% (inactive)

Question: With `CCCn1c(=O)c(C)cn2nc(N)nc12` as the compound, how does the Potency [1] read?
Answer: inactive

Question: What about the Potency [2] of the same compound?
Answer: inactive

Question: What about the max response [3] of the same compound?
Answer: -2.34% (inactive)

Question: For `NCC(O)c1ccc(O)c(O)c1` (stereo not given), which Potency [1] is on record?
Answer: inactive

Question: And the Potency [2]?
Answer: inactive

Question: Which Potency [1] does the source give for `Nc1ccc(-c2ccc3ccccc3n2)cc1` here?
Answer: inactive

Question: What about the Potency [2] of the same compound?
Answer: inactive

Question: What about the max response [3] of the same compound?
Answer: 11.1% (inactive)

Question: What does the source list for `O=C1C2C=CC=CC2=NC(=S)N1CCN1CCC(=C(c2ccc(F)cc2)c2ccc(F)cc2)CC1` (stereo not given)?
Answer: Potency [1]: inactive; Potency [2]: inactive; max response [3]: 2.83% (inactive)

Question: With `CN[C@H](CC(=O)O)C(=O)O` as the compound, how does the Potency [4] read?
Answer: inactive

Question: What about the Potency [2] of the same compound?
Answer: inactive

Question: With `O=c1cc(-c2ccccc2)[nH]c2nc(Cl)ccc12` as the compound, how does the Potency [1] read?
Answer: inactive

Question: And the Potency [4]?
Answer: inactive

Question: And the max response [3]?
Answer: -6.09% (inactive)

Question: With `CC(C)C[C@H](NC(=O)[C@H](O)[C@H](N)Cc1ccccc1)C(=O)O` as the compound, how does the Potency [1] read?
Answer: inactive

Question: What about the Potency [2] of the same compound?
Answer: inactive

Question: And the max response [3]?
Answer: 2.38% (inactive)

Question: Which Potency [1] does the source give for `C=CCN1CCc2c(cc(O)c(O)c2Br)[C@@H](c2ccccc2)C1` here?
Answer: inactive

Question: And the Potency [2]?
Answer: inactive

Question: Which Potency [1] does the source give for `CC1CNCCN1S(=O)(=O)c1cccc2cnccc12` (stereo not given) here?
Answer: inactive

Question: And the Potency [2]?
Answer: inactive

Question: And the max response [3]?
Answer: 22.5% (inactive)

Question: Which results are given for `CC(N)=O`?
Answer: Potency [1]: inactive; Potency [2]: inactive; max response [3]: 12.7% (inactive)

Question: What does the source list for `N=S(=O)(O)Cc1noc2ccccc12`?
Answer: Potency [1]: inactive; Potency [2]: inactive; max response [3]: 7.99% (inactive)

Question: For `OC[C@H]1NC[C@@H](O)[C@@H]1O`, which Potency [2] is on record?
Answer: inactive

Question: With `CCCCCC[C@@H]([C@@H](C)O)n1cnc2c(N)ncnc21` as the compound, how does the Potency [4] read?
Answer: inactive

Question: And the Potency [2]?
Answer: inactive

Question: And the max response [3]?
Answer: 12% (inactive)

Question: With `NCC(O)(CS(=O)(=O)O)c1ccc(Cl)cc1` (stereo not given) as the compound, how does the Potency [4] read?
Answer: inactive

Question: What about the Potency [2] of the same compound?
Answer: inactive

Question: What about the max response [3] of the same compound?
Answer: -5.75% (inactive)

Question: Which results are given for `O=c1[nH]c(=S)[nH]c(-c2ccccc2)c1Cc1c(O)ccc2ccccc12`?
Answer: Potency [4]: inactive; Potency [2]: inactive; max response [3]: 1.54% (inactive)

Question: With `C[C@H]1CC2C3CCC4=CC(=O)C=C[C@]4(C)[C@@]3(Cl)[C@@H](O)C[C@]2(C)[C@@]1(O)C(=O)CO` (stereo not given in full) as the compound, how does the Potency [4] read?
Answer: inactive

Question: And the Potency [2]?
Answer: inactive

Question: And the max response [3]?
Answer: -6.5% (inactive)

Question: Which results are given for `CSC(=N)N`?
Answer: Potency [4]: inactive; Potency [2]: inactive; max response [3]: 32.5% (inactive)

Question: With `C[C@]12C=CC(=O)C=C1CC[C@@H]1C2=CC[C@]2(C)[C@@H](C(=O)CN3CCN(c4cc(N5CCCC5)nc(N5CCCC5)n4)CC3)CC[C@@H]12` as the compound, how does the Potency [4] read?
Answer: inactive

Question: What about the Potency [2] of the same compound?
Answer: inactive

Question: For `CCn1c(=O)[nH]c2cc(Cl)c(Cl)cc21`, which Potency [4] is on record?
Answer: inactive

Question: What about the Potency [2] of the same compound?
Answer: inactive

Question: And the max response [3]?
Answer: 24.6% (inactive)

Question: With `COC(=O)[C@H](NC(=O)c1cc(-c2ccccc2)nc2ccccc12)c1ccccc1` as the compound, how does the Potency [4] read?
Answer: inactive

Question: And the Potency [2]?
Answer: inactive

Question: And the max response [3]?
Answer: 9.97% (inactive)

Question: For `NC(=O)c1ccccc1`, which Potency [2] is on record?
Answer: inactive

Question: And the max response [6]?
Answer: -1.67% (inactive)

Question: And the Potency [7]?
Answer: inactive

Question: What does the source list for `CC(=O)NCCc1c[nH]c2ccc(O)cc12`?
Answer: Potency [4]: inactive; Potency [2]: inactive; max response [3]: 28.4% (inactive)
